The campaign covered roughly 5,500 compounds. About 2,000 (36%) were called active. Not shown: some 18% with an inconclusive outcome. Rule as the data show it: active = normalized growth mostly below about 0.91 (no sharp cut-off); inconclusive = no clear call, values can overlap the other calls; inactive = mostly above about 0.92. The list shows a part of the results.
Experiment: chemical genetic growth profiling, strain panel (AID 1159580);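 also: tested at 20 µM; growth read once vehicle control cultures reached saturation at 30 °C; 1 = growth at the plate median or of vehicle wells; lower values mean less growth of the strain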
Settings: growth OD

Measured: normalized growth

COc1c(C)c2c(c(C)c1Cl)Oc1c(Cl)c(OC)c(Cl)c(C)c1C(=O)O2
inactive: S. cerevisiae deletion strains, locus YAL013W, strain DEP1, active compounds read low 0.992 | S. cerevisiae deletion strains, locus YBR021W, strain FUR4, active compounds read low 1.05 | S. cerevisiae deletion strains, locus YBR229C, strain ROT2, active compounds read low 1.01 | S. cerevisiae deletion strains, locus YCL029C, strain bik1, active compounds read low 1.02 | S. cerevisiae deletion strains, locus YDL035C, strain GPR1, active compounds read low 1.01 | S. cerevisiae deletion strains, locus YDL074C, strain BRE1, active compounds read low 1 | S. cerevisiae deletion strains, locus YDL101C, strain DUN1, active compounds read low 1.01 | S. cerevisiae deletion strains, locus YDL134C, strain PPH21, active compounds read low 1.01 | S. cerevisiae deletion strains, locus YDL185W, strain tfp1, active compounds read low 1.02 | S. cerevisiae deletion strains, locus YDL192W, strain arf1, active compounds read low 1.02 | S. cerevisiae deletion strains, locus YDR101C, strain arx1, active compounds read low 1.01 | S. cerevisiae deletion strains, locus YDR150W, strain NUM1, active compounds read low 1.02 | S. cerevisiae deletion strains, locus YDR162C, strain NBP2, active compounds read low 0.987 | S. cerevisiae deletion strains, locus YDR318W, strain mcm21, active compounds read low 1.03 | S. cerevisiae deletion strains, locus YDR388W, active compounds read low 1.01 | S. cerevisiae deletion strains, locus YDR502C, strain sam2, active compounds read low 1.01 | S. cerevisiae deletion strains, locus YEL061C, strain CIN8, active compounds read low 1.01 | S. cerevisiae deletion strains, locus YER110C, active compounds read low 1.02 | S. cerevisiae deletion strains, locus YER155C, strain BEM2, active compounds read low 1.01 | S. cerevisiae deletion strains, locus YER167W, strain BCK2, active compounds read low 1.03 | S. cerevisiae deletion strains, locus YGL078C, strain dbp3, active compounds read low 1.01 | S. cerevisiae deletion strains, locus YGL086W, strain mad1, active compounds read low 1.02 | S. cerevisiae deletion strains, locus YGL248W, strain PDE1, active compounds read low 1.02 | S. cerevisiae deletion strains, locus YGR078C, strain PAC10, active compounds read low 1.01 | S. cerevisiae deletion strains, locus YGR135W, strain pre9, active compounds read low 1 | S. cerevisiae deletion strains, locus YGR229C, strain SMI1, active compounds read low 0.991 | S. cerevisiae deletion strains, locus YGR252W, strain gcn5, active compounds read low 1.05 | S. cerevisiae deletion strains, locus YHR030C, strain SLT2, active compounds read low 1.02 | S. cerevisiae deletion strains, locus YHR079C, strain IRE1 (second series), active compounds read low 1.03 | S. cerevisiae deletion strains, locus YHR094C, strain hxt1, active compounds read low 1.01 | S. cerevisiae deletion strains, locus YHR129C, strain ARP1, active compounds read low 1.02 | S. cerevisiae deletion strains, locus YHR200W, strain rpn10, active compounds read low 1.02 | S. cerevisiae deletion strains, locus YIL066C, strain RNR3, active compounds read low 1 | S. cerevisiae deletion strains, locus YIL073C, strain SPO22, active compounds read low 1.08 | S. cerevisiae deletion strains, locus YIL125W, strain kgd1, active compounds read low 1.02 | S. cerevisiae deletion strains, locus YIR030C, strain dcg1, active compounds read low 1.01 | S. cerevisiae deletion strains, locus YJL095W, strain BCK1, active compounds read low 1.02 | S. cerevisiae deletion strains, locus YJL134W, strain LCB3, active compounds read low 1.01 | S. cerevisiae deletion strains, locus YJL168C, strain set2, active compounds read low 1.01 | S. cerevisiae deletion strains, locus YJL187C, strain SWE1 (second series), active compounds read low 1.01 | S. cerevisiae deletion strains, locus YJR043C, strain POL32, active compounds read low 1.04 | S. cerevisiae deletion strains, locus YJR075W, strain HOC1, active compounds read low 1.01 | S. cerevisiae deletion strains, locus YKL009W, strain mrt4, active compounds read low 1.03 | S. cerevisiae deletion strains, locus YKL068W, active compounds read low 1.01 | S. cerevisiae deletion strains, locus YKL085W, strain MDH1 (second series), active compounds read low 1.02 | S. cerevisiae deletion strains, locus YKL085W, strain MDH1, active compounds read low 1.02 | S. cerevisiae deletion strains, locus YKL190W, strain CNB1, active compounds read low 1.01 | S. cerevisiae deletion strains, locus YKR001C, strain vps1, active compounds read low 1.03 | S. cerevisiae deletion strains, locus YLR039C, strain RIC1, active compounds read low 1.06 | S. cerevisiae deletion strains, locus YLR058C, strain SHM2, active compounds read low 1.02 | S. cerevisiae deletion strains, locus YLR102C, strain apc9, active compounds read low 1.01 | S. cerevisiae deletion strains, locus YLR262C, strain YPT6, active compounds read low 1.02 | S. cerevisiae deletion strains, locus YLR268W, strain sec22, active compounds read low 0.997 | S. cerevisiae deletion strains, locus YLR330W, strain CHS5, active compounds read low 1.02 | S. cerevisiae deletion strains, locus YLR342W, strain FKS1 (second series), active compounds read low 1.08 | S. cerevisiae deletion strains, locus YLR371W, strain rom2, active compounds read low 1.02 | S. cerevisiae deletion strains, locus YLR418C, strain cdc73, active compounds read low 0.989 | S. cerevisiae deletion strains, locus YML016C, strain PPZ1, active compounds read low 1.01 | S. cerevisiae deletion strains, locus YML032C, strain rad52, active compounds read low 1.03 | S. cerevisiae deletion strains, locus YML124C, strain tub3, active compounds read low 1.01 | S. cerevisiae deletion strains, locus YMR078C, strain ctf18, active compounds read low 1.02 | S. cerevisiae deletion strains, locus YMR223W, strain ubp8, active compounds read low 1.03 | S. cerevisiae deletion strains, locus YMR263W, strain SAP30, active compounds read low 1.01 | S. cerevisiae deletion strains, locus YMR307W, strain GAS1, active compounds read low 1.06 | S. cerevisiae deletion strains, locus YNL067W, strain RPL9B, active compounds read low 1.01 | S. cerevisiae deletion strains, locus YNL128W, strain TEP1, active compounds read low 0.967 | S. cerevisiae deletion strains, locus YNL153C, strain GIM3, active compounds read low 1 | S. cerevisiae deletion strains, locus YNL233W, strain BNI4, active compounds read low 1.02 | S. cerevisiae deletion strains, locus YNL250W, strain rad50, active compounds read low 1.01 | S. cerevisiae deletion strains, locus YNL271C, strain bni1, active compounds read low 1.01 | S. cerevisiae deletion strains, locus YNL298W, strain CLA4, active compounds read low 1.03 | S. cerevisiae deletion strains, locus YNL307C, strain MCK1, active compounds read low 1.03 | S. cerevisiae deletion strains, locus YNL322C, strain KRE1, active compounds read low 1 | S. cerevisiae deletion strains, locus YNR052C, strain pop2, active compounds read low 1.02 | S. cerevisiae deletion strains, locus YOL006C, strain TOP1, active compounds read low 1.1 | S. cerevisiae deletion strains, locus YOL012C, strain htz1 0.785 | S. cerevisiae deletion strains, locus YOL147C, strain pex11, active compounds read low 1.01 | S. cerevisiae deletion strains, locus YOR061W, strain CKA2, active compounds read low 1.01 | S. cerevisiae deletion strains, locus YOR069W, strain VPS5, active compounds read low 1.02 | S. cerevisiae deletion strains, locus YOR136W, strain idh2, active compounds read low 1.02 | S. cerevisiae deletion strains, locus YOR144C, strain elg1, active compounds read low 1.01 | S. cerevisiae deletion strains, locus YOR184W, strain ser1, active compounds read low 1.05 | S. cerevisiae deletion strains, locus YOR316C, strain cot1, active compounds read low 1.02 | S. cerevisiae deletion strains, locus YPL055C, strain LGE1, active compounds read low 0.99 | S. cerevisiae deletion strains, locus YPL241C, strain CIN2, active compounds read low 1 | S. cerevisiae deletion strains, locus YPR119W, strain clb2, active compounds read low 1 | S. cerevisiae deletion strains, locus YPR141C, strain kar3, active compounds read low 1.01 | S. cerevisiae deletion strains, locus YPR163C, strain tif3, active compounds read low 1.03 | S. cerevisiae deletion strains, locus YPR167C, strain met16, active compounds read low 1.01 | S. cerevisiae deletion strains, strain wtn01, active compounds read low 1.01 | S. cerevisiae strains, strain wild type, active compounds read low 1

Source: PubChem BioAssay AID1159580 (chemical genetic matrix, 2015)
